Assay [1] in a line: NCI Yeast Anticancer Drug Screen. Data for the rad50 strain (AID 155).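 Note: 0% = growth of vehicle-only cultures of the same strain.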 Conditions: S. cerevisiae rad50 strain growth inhibition; at 50.0 µM; active compounds read high. A digest of the protocol:
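Vehicle-treated cultures provide the reference for the growth inhibition reported for compound-exposed, repair-deficient yeast.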

Assay [2] in a line: NCI Yeast Anticancer Drug Screen. Data for the mec2-1 strain (AID 157). Conditions: S. cerevisiae mec2-1 strain, at 50.0 µM, active compounds read high. A digest of the protocol:
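Each compound was tested on mec2-1 yeast, a strain altered in DNA damage repair or cell cycle control. Growth inhibition is reported relative to vehicle.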

Assay [3] can be described thus: NCI Yeast Anticancer Drug Screen. Data for the sgs1 mgt1 strain (AID 161).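 Note: 0% = growth of cultures given vehicle only.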 Conditions: S. cerevisiae sgs1 mgt1 strain, at 50.0 µM, active compounds read high. A digest of the protocol:
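Inhibition of yeast growth, normalised to vehicle-treated controls, is reported for a strain bearing genetic alterations in DNA damage repair.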

A short description of assay [4]: NCI Yeast Anticancer Drug Screen. Data for the cln2 rad14 strain (AID 165).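 Note: 0% = growth equal to vehicle treated cultures.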 Conditions: S. cerevisiae cln2 rad14 strain, at 50.0 µM, active compounds read high. In a few lines: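 Test compounds were added to cln2 rad14 yeast cultures; inhibition of growth was then determined by comparison with vehicle treatment.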
Assay [5] is described as follows: NCI Yeast Anticancer Drug Screen. Data for the bub3 strain (AID 167). Conditions: S. cerevisiae bub3 mutant strain, at 50.0 µM, active compounds read high. In a few lines: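 Mutant yeast screening strain plus compound; vehicle-treated cultures serve as the 0% inhibition reference.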
The nature of assay [6]: NCI Yeast Anticancer Drug Screen. Data for the mlh1 rad18 strain (AID 175). Conditions: S. cerevisiae mlh1 rad18 strain growth inhibition; at 50.0 µM; active compounds read high. In a few lines: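 Inhibition values reflect reduced growth of mutant yeast versus vehicle-treated controls following compound exposure; the mutations affect DNA damage repair.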

The panel holds about 79,000 compounds, 15% with a hit somewhere; the sample as a whole holds those more often. Values without a mark were called inactive. Active and inactive are the calls of the source. Cut-off read from the data, not from the text of the source: active = growth inhibition above about 70%; inactive = the rest.

Consider `CCOC(=O)c1c2c(c(-c3ccccc3)n1C)C(=O)C(C)=C(C)C2=O`, for which the growth inhibition in assay [1] was -10.8%; in assay [2], -2.4%; in assay [3] it was -10.2%; in assay [4], -28.9%; in assay [5] it was 1.05%; in assay [6] it was -6.65%.

For the compound `CNC(=O)C1CCC(=O)N1CN(C(C)=O)c1ccccc1` (configuration not stated), the growth inhibition in assay [1] is 3.85%; in assay [2] it was 13.9%; in assay [3], -12.9%; in assay [4], 13.7%; in assay [5] it was -13.9%; in assay [6], -63.5%.

Regarding `O=C1C=C2CCC[C@H]3OC(=O)C[C@@]23CC1`, the growth inhibition in assay [1] was 12.4%; in assay [2], 16.2%; in assay [3], 35.3%; in assay [4], 28.4%; in assay [5], -0.95%; in assay [6], 27.4%.

For the compound `CC1=NN(C(=O)CC(=O)Nc2ccccc2C)C(=O)C1N=Nc1ccc(S(=O)(=O)c2ccc(N=NC3C(=O)N(C(=O)CC(=O)Nc4ccccc4C)N=C3C)cc2)cc1` (configuration not stated), the growth inhibition was 41.6% in assay [1]; 14.5% in assay [2]; -2.25% in assay [3]; 2.45% in assay [4]; -8.75% in assay [5]; 1.35% in assay [6].

Regarding `O=C(NCCN1CCCC1)Nc1ccccc1`, the growth inhibition in assay [1] is -3.2%; in assay [2] it was -20.2%; in assay [3], -17.2%; in assay [4] it was -47.7%; in assay [5], 2.3%; in assay [6], 8.45%.

Turning to `COc1cc(COC(=O)Nc2ccccc2F)cc(OC)c1OC`, the growth inhibition was -4.9% in assay [1]; -19.1% in assay [2]; 7.25% in assay [3]; 5.85% in assay [4]; 19.6% in assay [5]; -10% in assay [6].

Take `Cc1cc(C)c(C(=O)/C=C(\N)C(=O)c2c(C)cc(C)cc2C)c(C)c1`: the growth inhibition is -7.05% in assay [1]; 0% in assay [2]; 2.75% in assay [3]; 14.7% in assay [4]; 27.1% in assay [5]; 4.75% in assay [6].

As for `CC1CN=C(Nc2ccc(S(N)(=O)=O)cc2)S1` (configuration not stated), the growth inhibition is -21.2% in assay [1]; -18.6% in assay [2]; -58.1% in assay [3]; -11.4% in assay [4]; -2.25% in assay [5]; -43% in assay [6].

Consider `O=c1c2ccccc2n2c(-c3ccc(O)cc3)nnc2n1-c1ccccc1`, for which the growth inhibition was -30.3% in assay [1]; -17.1% in assay [2]; 4.4% in assay [3]; 7.75% in assay [4]; 1.5% in assay [5]; -14.8% in assay [6].

Take `N=C(N)Sc1cc(O)c2ccccc2c1O`: the growth inhibition in assay [1] is -33%; in assay [2], -6.45%; in assay [3], -28.1%; in assay [4], -45.8%; in assay [5], 4.1%; in assay [6], -2%.

Consider `Nc1ncnc(N)c1NC(=O)c1cccc(-c2ccccc2)c1`, for which the growth inhibition in assay [1] is 2.85%; in assay [2] it was 41.1%; in assay [3], 23.9%; in assay [4], 0.8%; in assay [5] it was 34.9%; in assay [6], -21.1%.

On to `COC(=O)CCCCCCCCCCCCC1C=CCC1` (configuration not stated), for which the growth inhibition in assay [1] is 8.9%; in assay [2], -31.1%; in assay [3] it was 11.4%; in assay [4] it was 9.25%; in assay [5] it was -5.85%; in assay [6] it was 4.25%.

`C/C(=N\N)c1cnc(N)nc1C`: the growth inhibition in assay [1] is -2.75%; in assay [2] it was 5.4%; in assay [3], 7.65%; in assay [4], -6.3%; in assay [5], -11.7%; in assay [6], -12.8%.

With `O=[N+]([O-])c1cnc(/C=[N+](\[O-])C2CCCCC2)n1CCO`, the growth inhibition in assay [1] is 3.7%; in assay [2] it was 17.6%; in assay [3], -0.3%; in assay [4] it was 13.7%; in assay [5], 16.6%; in assay [6], 9.8%.

As for `CN(C)c1ccc(/C=C/c2ccnc3c(N)cccc23)cc1`, the growth inhibition in assay [1] was -3.95%; in assay [2], -8.85%; in assay [3] it was -14.4%; in assay [4], -12.8%; in assay [5] it was -10.9%; in assay [6], 3.8%.

`CCOC(=O)C(C)(C)c1cn(C)c2ccccc12`: the growth inhibition in assay [1] is -7.05%; in assay [2], -9.9%; in assay [3], -2.7%; in assay [4] it was -4.8%; in assay [5], -6.55%; in assay [6], 7.4%.

`OCC1CC1c1ccccc1` (configuration not stated): the growth inhibition in assay [1] was -4.75%; in assay [2], -0.65%; in assay [3], -6.4%; in assay [4], 10.5%; in assay [5], 10.7%; in assay [6], 5.55%.

As to `O=[N+]([O-])c1ccc(N/N=C2\C=CCCC2)c([N+](=O)[O-])c1`, the growth inhibition was -0.95% in assay [1]; -11.9% in assay [2]; -13% in assay [3]; 15.3% in assay [4]; -12.6% in assay [5]; 17.1% in assay [6].

As for `O=C1c2cccc3cc([N+](=O)[O-])cc(c23)C(=O)N1Cc1cccnc1`, the growth inhibition in assay [1] is 42.5%; in assay [2] it was 15.6%; in assay [3], 38.6%; in assay [4] it was 19%; in assay [5] it was 10.5%; in assay [6] it was 10.8%.

Take `Nc1ccc(S(=O)(=O)S(=O)(=O)c2ccc(N)cc2)cc1`: the growth inhibition is -0.1% in assay [1]; 1.95% in assay [2]; -3.55% in assay [3]; 12.4% in assay [4]; -0.9% in assay [5]; -2.95% in assay [6].

In the case of `CCCCCCCCCCCCCCCCCCNC(=O)Nc1ccccc1`, the growth inhibition in assay [1] was 3.1%; in assay [2], 7.05%; in assay [3] it was -2.75%; in assay [4], -7.65%; in assay [5], -4.05%; in assay [6], 15.3%.

Regarding `O=[N+]([O-])c1ccc(N/N=C2/CC3=C2CCCCCCCCCC3)c([N+](=O)[O-])c1`, the growth inhibition in assay [1] was -6.35%; in assay [2], -4.95%; in assay [3], 11%; in assay [4], -14.2%; in assay [5] it was -2.15%; in assay [6], -13.4%.

Take `CC(=O)Oc1ccccc1[C@H]1CC(=O)C[C@H](c2ccccc2OC(C)=O)C12C(=O)c1ccccc1C2=O`: the growth inhibition was -12.8% in assay [1]; -18.4% in assay [2]; -7.55% in assay [3]; 30.1% in assay [4]; -17.4% in assay [5]; 9.3% in assay [6].

As to `O=S(=O)(O)c1ccccc1`, the growth inhibition in assay [1] is -16.6%; in assay [2], -8.5%; in assay [3], -6.05%; in assay [4], -2.25%; in assay [5], 0.15%; in assay [6] it was 1.25%.

For the compound `Nc1nc(N)c(N2CCN(Cc3ccccc3)CC2)c(Cl)n1`, the growth inhibition was 30.1% in assay [1]; 10.8% in assay [2]; 33.1% in assay [3]; 18.9% in assay [4]; 18.3% in assay [5]; 27.4% in assay [6].

Regarding `COc1ccc(NC(C)=O)cc1[N+](=O)[O-]`, the growth inhibition in assay [1] was -4.6%; in assay [2] it was -7.7%; in assay [3], -1.7%; in assay [4], -13.3%; in assay [5], -18.3%; in assay [6], 6.15%.

In the case of `CN(CC(=O)C(O)C(O)C(O)CO)c1ccccc1` (configuration not stated), the growth inhibition is -10.4% in assay [1]; -8.75% in assay [2]; -7.6% in assay [3]; -16.1% in assay [4]; -2.6% in assay [5]; -9.7% in assay [6].

`CCCc1c(C(=O)OCC)[nH]c(C(=O)CCC(=O)c2[nH]c(C(=O)OCC)c(CCC)c2C(=O)OCC)c1C(=O)OCC`: the growth inhibition in assay [1] is 20.2%; in assay [2] it was -13.5%; in assay [3], -10.9%; in assay [4] it was -19.4%; in assay [5], -15.7%; in assay [6] it was 2.35%.

Take `S=C(N/N=C/c1cccc2ccccc12)Nc1c(Cl)cccc1Cl`: the growth inhibition was 67.4% in assay [1]; 83.6% (active) in assay [2]; 94.2% (active) in assay [3]; 55.6% in assay [4]; 44.6% in assay [5]; 66.2% in assay [6].

As to `CSCCC(N)=O`, the growth inhibition was -10.2% in assay [1]; -6.95% in assay [2]; 9.8% in assay [3]; 0.05% in assay [4]; -16.8% in assay [5]; 2.9% in assay [6].

For `COC(=O)C(C(=O)OC)C(Br)(OC(C)=O)OC(C)=O`, the growth inhibition is -8.95% in assay [1]; 8.2% in assay [2]; 4.55% in assay [3]; 6.65% in assay [4]; 11.1% in assay [5]; -3.35% in assay [6].

In the case of `CC1OC(OCC2OC(Oc3c(-c4ccc(O)cc4)oc4cc(O)cc(O)c4c3=O)C(OC3OC(C)C(O)C(O)C3O)C(O)C2O)C(O)C(O)C1O` (configuration not stated), the growth inhibition in assay [1] was -13.7%; in assay [2], -21.2%; in assay [3], -2.2%; in assay [4], 2.75%; in assay [5], -2.9%; in assay [6], 5.6%.

For `CCN(CC)CCNc1cc2ccccc2c2sc3ccccc3c(=O)c12`, the growth inhibition in assay [1] was 98.5% (active); in assay [2] it was 99.2% (active); in assay [3], 97.6% (active); in assay [4], 98.8% (active); in assay [5], 98.2% (active); in assay [6] it was 98.3% (active).

With `COC(=O)C1Cc2ccccc2C1=O` (configuration not stated), the growth inhibition is -1.75% in assay [1]; -13.2% in assay [2]; -14.8% in assay [3]; -40.5% in assay [4]; -11.8% in assay [5]; -6.45% in assay [6].

With `CC(NC(=O)C1CCCN1C(=O)OCc1ccccc1)C(=O)O` (configuration not stated), the growth inhibition in assay [1] was -7.7%; in assay [2] it was 31.1%; in assay [3] it was -10.5%; in assay [4] it was 2.1%; in assay [5] it was -13.2%; in assay [6] it was -19.6%.

Turning to `CCCCCCCCCCCCCCCC[Si](Cl)(Cl)Cl`, the growth inhibition in assay [1] was -0.6%; in assay [2], -10.7%; in assay [3], -5.85%; in assay [4] it was -22.6%; in assay [5], 2.95%; in assay [6] it was 10.1%.

`[O-]/[N+](=C\c1ccc(Cl)cc1)c1ccccc1`: the growth inhibition in assay [1] was -11.2%; in assay [2], -14.1%; in assay [3] it was -21.1%; in assay [4] it was -8.85%; in assay [5], -18.9%; in assay [6] it was -7%.

For the origin of these results see PubChem BioAssay (NCI).
